Vif-APOBEC3F blk: inhibitors of Vif-A3F interaction; HeLa A3F-eYFP + Vif (tagged APOBEC3F with the HIV-1 protein that degrades it), YFP fluorescence increase; Potency, µM (top dose mostly 46.1 µM), for inactives: at the top dose activity, negative = active; 390,000 compounds, 0.2% hits; also: potency is read from the fitted curve at half-maximal effect; % of control where 0% means no effect; nearly all actives have a fitted effect of over 65% in size
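HeLa cells stably expressing A3F-eYFP plus Vif, plated and incubated overnight at 37 deg C, then exposed to compounds overnight at 37 deg C. Blocked degradation read as raised yellow fluorescence (Ex 488/Em 500-530).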
Giardia kill: Giardia lamblia killing. Giardia lamblia trophozoite viability. activity change, % at 7.66 µM, hits read low. 340,000 compounds, 0.15% hits; in the data active = activity change below about -80%; inconclusive = between about -30% and that limit;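 also: parasites exposed to compound for two days anaerobically before the ATP read; % is scaled to controls: 0 for no effect and ±100 for the full control effect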
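ATP-content bioluminescence gauges trophozoite survival. Cells (100/well) receive compound and incubate anaerobically for 48 hrs at 37 deg C; detection reagent follows for 15-30 min at room temperature.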
SW480 rerep: induces DNA re-replication in SW480 colon adenocarcinoma cells | SW480 DNA re-replication, Hoechst DNA content imaging, 48 h | Potency, µM (series often up to 46.1 µM), inactives show at the top dose re-replication activation, usual class: activators | 340,000 compounds, 1.8% hits | AID 624297; also: potency is read from the fitted curve at half-maximal effect; % of control where 0% means no effect; nearly all actives have a fitted effect of over 55% in size
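Per well, 250 cells were exposed to pinned compound for 48 hr. Nuclear DNA was visualised with Hoechst (40 min, 37 C) and total object intensity recorded by fluorescence scanning.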
MCF10A rerep: DNA re-replication induction in MCF 10a cells. MCF 10A DNA re-replication, Hoechst nuclear intensity, 48 h. Potency, µM (top dose mostly 46.1 µM), for inactives: at the highest dose activity, positive = re-replication, hits mostly activators. 350,000 compounds, 2.9% hits; also: potency is read from the fitted curve at half-maximal effect; % of control where 0% means no effect; nearly all actives have a fitted effect of over 50% in size
IL-1B inflam inh: blocks inflammasome-driven IL-1 beta release; THP-1 LPS/ATP IL-1B secretion, AlphaLISA, 16 h; stronger effect = lower value; 360,000 compounds, 4.7% hits; AID 743279; activity change, % at 57.5 µM; in the data active = activity change below about -50%; inconclusive = mostly about -30% to -49%; also: % is scaled to controls: 0 for no effect and ±100 for the full control effect
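Secreted IL-1B measured by AlphaLISA bead assay after 16 h compound exposure of THP-1 cells; compounds (final up to 57.5 uM) added 1 h before LPS (250 ng/mL) and ATP (1.25 mM) stimulation; lower signal means less secretion.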
Vif-A3G inh: blocks the Vif interaction with human APOBEC3G. Q9HC16. HeLa A3G-eYFP + Vif (tagged APOBEC3G with the HIV-1 protein that degrades it), YFP fluorescence, overnight. Potency, µM (top dose mostly 46.1 µM), inactives show at the top dose activity, negative = active, usual class: inhibitors. 410,000 compounds, 0.076% hits. AID 602310; also: potency is read from the fitted curve at half-maximal effect; % is scaled to controls: 0 for no effect and ±100 for the full control effect; nearly all actives have a fitted effect of over 60% in size
Target sequence (Q9HC16 whole entry, looked up): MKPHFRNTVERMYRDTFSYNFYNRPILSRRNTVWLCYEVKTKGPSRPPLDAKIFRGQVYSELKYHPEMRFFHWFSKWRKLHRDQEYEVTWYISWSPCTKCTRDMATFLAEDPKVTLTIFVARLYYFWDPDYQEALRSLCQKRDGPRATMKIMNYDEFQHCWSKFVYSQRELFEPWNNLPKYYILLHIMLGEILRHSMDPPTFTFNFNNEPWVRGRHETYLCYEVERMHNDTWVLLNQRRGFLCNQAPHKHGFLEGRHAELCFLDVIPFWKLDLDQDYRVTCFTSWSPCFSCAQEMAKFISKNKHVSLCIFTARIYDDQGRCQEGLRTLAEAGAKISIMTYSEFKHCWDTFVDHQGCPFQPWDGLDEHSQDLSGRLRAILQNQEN
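Read-out is eYFP fluorescence (Ex 488/Em 500-530) from Vif-expressing HeLa A3G-eYFP cells; more signal means A3G escaped Vif-mediated degradation. Cells plated overnight, compound pinned in, incubated overnight at 37 deg C.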
Starred values were filed as active, the others as inactive. Compounds with a hit are over-represented: about 6.9% of the library has one in this group of screens. Unless noted, calls follow the shape of the dose curve; as a rule, active = well fitted curve in the direction sought with a large enough effect; inconclusive = small, poorly fitted or top-dose-only effect, or another doubt; inactive = no such curve, though single readings can be large; an effect the other way counts as inactive or inconclusive.

What do the screens show for `CC(C)(C)OC(=O)COc1cc(OCC(=O)OC(C)(C)C)c2c(=O)cc(-c3ccccc3)oc2c1`?
Vif-APOBEC3F blk: -3%; Giardia kill: -6; SW480 rerep: -3%; MCF10A rerep: 7%; IL-1B inflam inh: -67*; Vif-A3G inh: 7%

How did OC[C@@H]1CN(Cc2ccccc2)C[C@H](n2ccc3c(N4CCCC4)ncnc32)O1 do in these assays?
IL-1B inflam inh: -56*; Vif-A3G inh: -4%

Results for CC(C)c1cccc(NC(=O)COC(=O)c2ccccc2OCc2cccc(Br)c2)c1 ?
Vif-A3G inh: 2%

Results for COCCOC(=O)C1=C(C)NC(SCC(=O)NC(C)(C)C)=C(C#N)C1c1ccco1 (centres undefined) ?
Vif-APOBEC3F blk: 8%; Giardia kill: -4; SW480 rerep: 18%; MCF10A rerep: inconclusive; IL-1B inflam inh: -3; Vif-A3G inh: -12%

How did C=CCNC(=S)NNc1nc2c(c(=O)[nH]1)C1(CCCC1)Cc1ccccc1-2 do in these assays?
Vif-APOBEC3F blk: 1%; Giardia kill: 6; SW480 rerep: -20%; MCF10A rerep: 4%; IL-1B inflam inh: 2; Vif-A3G inh: 2%

What do the screens show for `CN(c1ccccc1)S(=O)(=O)c1ccc(C(=O)Nc2nnc(-c3ccco3)o2)cc1`?
Vif-APOBEC3F blk: -20%; Giardia kill: -2; SW480 rerep: 21µM*; MCF10A rerep: 3%; IL-1B inflam inh: 22; Vif-A3G inh: 1%

Results for Cc1oc(-c2ccccc2Cl)nc1CSc1nncn2c1cc1occc12 ?
Vif-APOBEC3F blk: -1%; Vif-A3G inh: 0%

Results for COc1ccc(-c2cc(C3CCN(c4ccc(C(C)=O)cc4[N+](=O)[O-])CC3)[nH]n2)cc1 ?
Vif-APOBEC3F blk: -2%; Giardia kill: 2; SW480 rerep: 8%; MCF10A rerep: 14%; IL-1B inflam inh: -71*; Vif-A3G inh: 1%

Results for Cc1cccc(C)c1NC(=O)CSc1nc(C)c(CC(=O)c2ccc(Br)cc2)c(C)c1C#N ?
Vif-APOBEC3F blk: -27%; Giardia kill: -16; SW480 rerep: 10%; MCF10A rerep: 16µM*; IL-1B inflam inh: 24; Vif-A3G inh: 0%

Results for C/C(=N\N(c1ccccc1)c1ccccc1)c1ccc(O)cc1 ?
Vif-APOBEC3F blk: 8%; Giardia kill: -4; SW480 rerep: 6%; MCF10A rerep: inconclusive; IL-1B inflam inh: -63*; Vif-A3G inh: -10%

Results for CCCCCN1CSC(=S)N(Cc2ccccc2)C1 ?
Vif-APOBEC3F blk: 0%; Giardia kill: -5; SW480 rerep: inconclusive; MCF10A rerep: inconclusive; IL-1B inflam inh: -95*; Vif-A3G inh: -1%

How did O=C(COc1ccc(Br)cc1)N1CCN(c2ccc([N+](=O)[O-])c(N3CCCCC3)c2)CC1 do in these assays?
Vif-APOBEC3F blk: -6%; Giardia kill: -18; SW480 rerep: 3%; MCF10A rerep: 3%; IL-1B inflam inh: -20; Vif-A3G inh: 2%

What do the screens show for `CCOc1ccc(N2CC(O)(c3cccs3)[N+]3=C2CCCC3)cc1` (centres undefined)?
Vif-APOBEC3F blk: -2%; Giardia kill: 16; SW480 rerep: 17%; MCF10A rerep: 2%; IL-1B inflam inh: -15; Vif-A3G inh: -1%

Results for CCOC(=O)CC(=O)CSc1nc(-c2cccnc2)ccc1C#N ?
Vif-APOBEC3F blk: -2%; Giardia kill: -11; SW480 rerep: -18%; MCF10A rerep: -5%; IL-1B inflam inh: -6; Vif-A3G inh: 0%

How did CN(C(=O)c1ccco1)c1nc(-c2ccc(Cl)cc2)cs1 do in these assays?
Vif-APOBEC3F blk: 1%; Giardia kill: 16; SW480 rerep: 0%; MCF10A rerep: -1%; IL-1B inflam inh: inconclusive; Vif-A3G inh: 3%

Results for CCc1ccc(CN(C)C(=O)c2cc(COc3cc(C)c(Cl)c(C)c3)on2)nc1 ?
Vif-APOBEC3F blk: 7%; Giardia kill: 2; SW480 rerep: -4%; MCF10A rerep: 23µM*; IL-1B inflam inh: 0; Vif-A3G inh: 7%

Results for CC(C)CN(C(=O)CSc1nc(-c2ccccc2)cn1N)c1c(N)n(Cc2ccccc2)c(=O)[nH]c1=O ?
Vif-APOBEC3F blk: -3%; Giardia kill: -1; SW480 rerep: -27%; MCF10A rerep: 3%; IL-1B inflam inh: -9; Vif-A3G inh: -9%

What do the screens show for `Fc1ccc(CSc2nncn3c2cc2occc23)c(Cl)c1`?
Vif-APOBEC3F blk: -3%; Vif-A3G inh: -2%

What do the screens show for `Cc1cccc(NC(=O)c2nc[nH]c2C(=O)N[C@@H](C)C(=O)OC(C)(C)C)c1`?
Vif-APOBEC3F blk: 10%; Giardia kill: 4; SW480 rerep: inconclusive; MCF10A rerep: inconclusive; IL-1B inflam inh: -67*; Vif-A3G inh: -1%

Results for COc1ccc2c(c1)[C@H]1[C@H](CO2)[C@H](c2ccccc2)[C@]2(C)C(=O)Nc3cc(F)ccc3C(=O)N12 ?
Vif-APOBEC3F blk: -6%; Giardia kill: 3; SW480 rerep: inconclusive; MCF10A rerep: inconclusive; IL-1B inflam inh: inconclusive; Vif-A3G inh: -26%

How did O=[N+]([O-])c1cc2no[n+]([O-])c2cc1N1CCCCC1 do in these assays?
Vif-APOBEC3F blk: inconclusive; Giardia kill: -28; SW480 rerep: 6.5µM*; MCF10A rerep: 3.3µM*; IL-1B inflam inh: -78*; Vif-A3G inh: -6%

Results for C[S+](C)CC(=O)c1ccc2ccccc2c1 ?
Vif-A3G inh: -2%

Results for OCC(O)CS (centres undefined) ?
SW480 rerep: -6%; MCF10A rerep: 11%

How did CCOc1ccc(C)cc1S(=O)(=O)n1cnc2ccccc21 do in these assays?
Vif-APOBEC3F blk: -5%; Giardia kill: 11; SW480 rerep: inconclusive; MCF10A rerep: 23µM*; IL-1B inflam inh: 0; Vif-A3G inh: inconclusive

What do the screens show for `O=C(c1ccc([N+](=O)[O-])cc1)N1CCC(Cc2ccccc2)CC1`?
Vif-APOBEC3F blk: inconclusive; Giardia kill: 9; SW480 rerep: 0%; MCF10A rerep: inconclusive; IL-1B inflam inh: -76*; Vif-A3G inh: -1%

How did CCN(CC)C(=O)CSc1nc(-c2ccc(C)cc2)nc2c1Cc1c(CO)cnc(C)c1O2 do in these assays?
Vif-APOBEC3F blk: 8%; Vif-A3G inh: 4%

How did O=C(Nc1ccc2nc(-c3cccs3)c(-c3cccs3)nc2c1)N1CCCC1 do in these assays?
Giardia kill: 6; Vif-A3G inh: -1%
